# Test results taken from the supplement of paper PMC10515830.
# Where a name gives a salt, the structure may show the parent alone.
# Assays:
# Details in all cases: 10 µM; exposure time 6 h
# [1] = system: Danio rerio larvae (5 dpf); test: difference in excitability vs DMSO (percentage points); higher = more excitable than DMSO
# Procedure, shortened: (§1)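 Wild-type 5 dpf zebrafish larvae in 96-well plates were given 100 µL egg water containing library compound at 10 µM final for 6 h. After 3 h of exposure, plates at 28.5 ℃ were photographed every 6 s during a 3-h programme of moving lines and 100 ms, 400Hz tones. Z-LaP Tracker (a DeepLabCut model) quantified each behaviour, averaged over 48 larvae per compound. Values are the compound mean minus the DMSO-vehicle control, in percentage points.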
# [2] = system: Danio rerio larvae (5 dpf); test: difference in startle response vs DMSO (percentage points); higher = stronger startle than DMSO
# Procedure, shortened: as §1
# [3] = system: Danio rerio larvae (5 dpf); test: difference in activity during first hour vs DMSO (percentage points); higher = more activity than DMSO
# Procedure, shortened: as §1
# [4] = system: Danio rerio larvae (5 dpf); test: difference in habituation to acoustic stimuli vs DMSO (percentage points); higher = more habituation than DMSO
# Procedure, shortened: as §1
# [5] = system: Danio rerio larvae (5 dpf); test: difference in combined optomotor response to red, green and blue moving lines vs DMSO (percentage points); higher = stronger optomotor response than DMSO
# Procedure, shortened: as §1
Structure (SMILES),difference in excitability [1],difference in startle response [2],difference in activity during first hour [3],difference in habituation to acoustic stimuli [4],difference [5]
CC(=O)Nc1nnc(S(N)(=O)=O)s1 [Acetazolamide],-5.01,8.72,14.2,6.2,3.65
CO/N=C1\CN(c2nc3c(cc2F)c(=O)c(C(=O)O)cn3C2CC2)CC1CN (stereo not given) [Gemifloxacin (mesylate)],7.63,9.12,11,-1.77,2.04
OCCN1CCN(CCCN2c3ccccc3Sc3ccc(Cl)cc32)CC1 [Perphenazine],18.9,-4.36,24,-10.2,2.99
CN(C)CCOC(c1ccc(Cl)cc1)c1ccccn1 (stereo not given) [Carbinoxamine (maleate)],8.33,3.19,-11.6,5.36,-7.17
CNCC[C@H](Oc1cccc2ccccc12)c1cccs1 [(S)-Duloxetine (hydrochloride)],4.76,-1.86,-21,-3.34,-11.3
CNC[C@H](O)c1ccc(O)c(O)c1 (racemic) [(±)-Epinephrine (hydrochloride)],-0.953,-6,37.7,-7.58,4.53
CC(C)C(=O)OCC(=O)[C@@]12O[C@H](C3CCCCC3)O[C@@H]1C[C@H]1[C@@H]3CCC4=CC(=O)C=C[C@]4(C)[C@H]3[C@@H](O)C[C@@]12C [Ciclesonide],9.7,-3.59,-7.9,-5.49,9.17
CC(=O)OCC(=O)[C@@]1(O)CC[C@H]2[C@@H]3CCC4=CC(=O)CC[C@]4(C)[C@@]3(F)[C@@H](O)C[C@@]21C [Fludrocortisone Acetate],-4.21,4.97,-1.84,0.633,1.96
CCC1(c2ccccc2)C(=O)NCNC1=O [Primidone],3.77,4.38,11.2,-0.65,9.02
COCCCOc1cc(C[C@@H](C[C@H](N)[C@@H](O)C[C@H](C(=O)NCC(C)(C)C(N)=O)C(C)C)C(C)C)ccc1OC [Aliskiren (hemifumarate)],16.6,-3.2,10.2,0.61,3.27
CCCN[C@H]1CCc2nc(N)sc2C1 [(S)-Pramipexole (hydrochloride)],6.47,-2.57,-10.9,5.7,0.342
Nc1cc(-c2ccncc2)c[nH]c1=O [Amrinone],-0.366,5.87,-4.08,9.44,0.366
C#C[C@]1(O)CC[C@H]2[C@@H]3CCC4=CCCC[C@@H]4[C@H]3C(=C)C[C@@]21CC [Desogestrel],16.3,-10.3,30.8,-6.42,-15.3
COC(=O)N[C@H](C(=O)N1CCC[C@H]1c1nc(-c2ccc3c(c2)O[C@@H](c2ccccc2)n2c-3cc3cc(-c4c[nH]c([C@@H]5CCCN5C(=O)[C@@H](NC(=O)OC)C(C)C)n4)ccc32)c[nH]1)C(C)C [Elbasvir],9.31,-11.8,0.959,5.9,1.3
CN(C)CCCC1(c2ccc(F)cc2)OCc2cc(C#N)ccc21 (stereo not given) [Citalopram (hydrobromide)],8.67,-1.92,-12.8,-3.86,-4.06
C=C[C@]1(C)C[C@@H](OC(=O)CS[C@@H]2C[C@H]3CC[C@@H](C2)N3C)[C@]2(C)[C@H](C)CC[C@]3(CCC(=O)[C@H]32)[C@@H](C)[C@@H]1O [Retapamulin],25.1,5.21,-2.58,1.86,5.67
COc1c(N2C[C@@H]3CCCN[C@@H]3C2)c(F)cc2c(=O)c(C(=O)O)cn(C3CC3)c12 [Moxifloxacin (hydrochloride)],22.9,4.54,5.78,3.51,3.81
CCCCC1=NC2(CCCC2)C(=O)N1Cc1ccc(-c2ccccc2-c2nnn[nH]2)cc1 [Irbesartan],5.86,-3.98,6.09,-4.93,5.61
C=C(CC)C(=O)c1ccc(OCC(=O)O)c(Cl)c1Cl [Ethacrynic Acid],4.29,4.46,19.4,-1.45,6.1
CC(=O)OC(C)C[N+](C)(C)C (stereo not drawn) [Acetyl-β-methylcholine (chloride)],1.77,1.22,3.93,15,1.43
CC1=C(CC(=O)O)c2cc(F)ccc2/C1=C\c1ccc([S+](C)[O-])cc1 (stereo not given) [Sulindac],6.96,0.529,10.8,0.634,-2.61
Cc1ccc(/C(=C\CN2CCCC2)c2cccc(/C=C/C(=O)O)n2)cc1 [Acrivastine],1.28,-0.645,0.462,0.73,-3.37
C=CC[N+]1([C@H]2C[C@H]3[C@@H]4CC[C@H]5C[C@H](O)[C@@H](N6CCOCC6)C[C@]5(C)[C@H]4CC[C@]3(C)[C@H]2OC(C)=O)CCCC1 [Rocuronium (bromide)],14.3,-3.01,-1.74,4.51,-2.53
